Results on 59 compounds are retold here after PubChem BioAssay AID1981 (Southern Research Specialized Biocontainment Screening …, 2009).

The campaign covered roughly 2,200 compounds. About 480 (22%) were called active. A selection follows. Entries with a potency or affinity are not part of this list. A number with no mark means an inactive call. No rule for the calls is given here.

The nature of the experiment: S. Typhimurium GFP fluorescence modified counterscreen for PhoP regulon inhibitor project dose response (AID 1981).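 Also: 0% = induced DMSO wells and 100% = uninduced wells.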 The conditions noted are these: 4 h; series mostly up to 150 µM; inhibition: at the top concentration. On the technique in general: Counterscreens check selectivity or assay interference.
With `CC(C)n1cc(C(=O)N2CCCC(N3CCN(c4ccc(F)cc4)CC3)C2)cn1` (centres undefined), the inhibition (as a rule, the drop in the measured response relative to a control, in per cent) is -15.7%. Regarding `O=C(CSc1nc2ccccc2o1)Nc1ccc(N2CCOCC2)c(Cl)c1`, the “inhibition” value is 12.4%. On to `O=C(c1ccccc1)N1CCSC1=S`, for which the “inhibition” value is -8.47%.

Take `CC1(C)CC(=O)C(/C=N/c2ncccc2C(=O)O)=C(O)C1`: the “inhibition” value is 21.9%.

`CCCCCn1c(N)c(C(=O)NCc2cccs2)c2nc3ccccc3nc21`: the “inhibition” value is -20.1%.

Consider `O=C(c1ccc2nc(N3CCOCC3)sc2c1)N1CCC(Cc2ccccc2)CC1`, for which the “inhibition” value was 3.45%. As for `COc1ccc(-c2nnn(CC(=O)N(Cc3ccco3)C(C(=O)NCC3CCCO3)c3ccco3)n2)cc1` (centres undefined), the “inhibition” value is 1.01%. `C#CC(=O)N(c1cc(OC)ccc1OC)C(C(=O)NC1CCCC1)c1cccs1` (centres undefined): the “inhibition” value was 17.8%. Consider `CCC(C)NC(=O)c1ccccc1NC(=O)C(C)N(c1ccccc1)S(C)(=O)=O` (centres undefined), for which the “inhibition” value was -9.1%. The figure for `CN(C)c1ccc(Nc2nc(-c3cccnc3)cs2)cc1` is 35.9%; for `Nc1nc(-c2ccc3c(c2)OCCO3)cs1` it is -7.79%; for `CCn1c2ccccc2c2cc(N)ccc21` it is 15.1%. The figure for `CCc1cccc(NC(=O)Nc2cccs2)c1` is 6.84%. In the case of `COc1ccc(N=c2cc(-c3ccc(OC)cc3)oc3ccccc23)cc1` it was -4.77%; in that of `CCCNC(=O)CSc1nnc(C)s1`, -0.53%. For `Cn1ccnc1C(O)c1ccc(OCc2ccccc2)cc1` (centres undefined), the “inhibition” value is -7.82%. On to `CSc1nnc2c3c4c(sc3nc(-n3nc(C)cc3C)n12)COC(C)(C)C4`, for which the “inhibition” value was -16.7%. Turning to `COc1ccc(NC(=O)c2ccc(OC)cc2)cc1`, the “inhibition” value was -1.66%. Consider `FC(F)(F)C1=CC(c2ccc(Br)cc2)=NCCN1`, for which the “inhibition” value was 0.22%. The figure for `N=c1scc(-c2ccccc2)n1/N=C/c1ccco1` is 26.4%; for `COc1ccc(-c2nnc(SCCC(=O)O)n2-c2ccccc2)cc1` it is -16.3%. In the case of `O=C(NCCNc1ccc([N+](=O)[O-])cc1C(F)(F)F)c1cccc(F)c1` it was 35.4%. For the compound `Oc1ccc(Br)cc1-c1nc2cnccn2c1NC1CCCCC1`, the “inhibition” value is -0.48%. On to `O=C1CCCc2nc(N3CCN(Cc4ccccc4)CC3)ncc21`, for which the “inhibition” value is -1.19%.

Consider `COc1ccccc1CC1(C)NC(=O)N(CC(=O)N2CC(C)OC(C)C2)C1=O` (centres undefined), for which the “inhibition” value was -6.09%.

For the compound `Cc1ccccc1OCCSCc1nc2ccccc2[nH]1`, the “inhibition” value was 8.48%.

Take `O=C(Nc1ccc(S(=O)(=O)Nc2nccs2)cc1)c1cc(-c2ccccc2)nc2ccccc12`: the “inhibition” value is 11.3%. As for `Cc1ccc(C(=O)c2ccccc2C(=O)O)c(O)c1`, the “inhibition” value was -1.21%.

`CC(CN1CCOCC1)C(=O)c1ccccc1` (centres undefined): the “inhibition” value was 19.3%.

In the case of `Cc1cc(C(=O)NCc2cccs2)cs1`, the “inhibition” value is 1.82%.

Turning to `CCCc1cc(N2CCN(c3ccccn3)CC2)n2nc(C)c(-c3ccccc3)c2n1`, the “inhibition” value was -17.1%. As to `COc1ccc(CNc2nc3c(c(=O)[nH]c(=O)n3C)n2CCCc2ccccc2)cc1`, the “inhibition” value was -7.59%. Turning to `COc1nc(-c2ccccc2)ccc1-c1noc(C)n1`, the “inhibition” value was -2.17%. In the case of `NCCCCCc1nnc(SCc2ccc(Cl)cc2Cl)o1`, the “inhibition” value is 2.99%. As for `Cc1ccc([N+](=O)[O-])cc1-c1ccc(/C=C(\C#N)c2[nH]nc(N)c2C#N)o1`, the “inhibition” value was -4.17%.

`CNC(=O)CN(c1ccc(F)cc1)S(=O)(=O)c1cc(C)ccc1OC`: the “inhibition” value was -12.1%.

`CCN1C(=O)N/C(=C/c2ccc(Sc3ccc(C)cc3)o2)C1=O`: the “inhibition” value was -11%. Consider `O=C(CCCCCNc1nc(=S)[nH]c2ccccc12)NCCc1c[nH]c2ccccc12`, for which the “inhibition” value is -9.04%. `Cc1ccc2nc(NNC(=O)c3ccc(S(=O)(=O)N4CCc5ccccc5C4)cc3)sc2c1`: the “inhibition” value was 33.6%. Turning to `C=CCNCC#CCOc1ccc(OC)cc1`, the “inhibition” value was -8.21%. Turning to `Cn1cccc1C(=O)OCc1csc(-c2ccccc2)n1`, the “inhibition” value was -2.79%.

Regarding `Cc1ccc(S(=O)(=O)NCc2ccc(C(=O)N3CCN(c4ccccn4)CC3)cc2)cc1`, the “inhibition” value was 10.4%. Take `O=C(CCCN1Cc2ccccc2C1)c1ccc(F)cc1`: the “inhibition” value was -30.9%. Take `CCOC(=O)N1CCC(NC(=O)CCC(=O)c2ccccc2)CC1`: the “inhibition” value was -13.1%. The figure for `CN1C(=S)N(c2ccccc2)C(=O)/C1=C/c1ccco1` is -3.89%; for `Cc1ccc(C(=O)Nc2ccccc2C(N)=O)o1` it is 2.22%. In the case of `COc1cccc(-n2c(SCc3cc(=O)oc4cc(O)c(O)cc34)nc3ccccc3c2=O)c1` it was 24.6%; in that of `Cc1cccc(-n2c(N)cc(=O)[nH]c2=S)c1`, 36.5%; in that of `C/C(=N\NC(=O)c1ccccc1)c1ccc2c(c1)OCO2`, -1.5%.

In the case of `CCOc1ccccc1NS(=O)(=O)c1ccc(Br)s1`, the “inhibition” value is -5.39%. Consider `CC(C)NCCCOc1ccc(Cl)cc1Br`, for which the “inhibition” value was 12%.

Take `CCCCNCCCOc1cccc(Cl)c1Cl`: the “inhibition” value is 3.42%. For `Clc1cc(Br)ccc1OCCn1ccnc1`, the “inhibition” value was 9.91%. Take `Clc1ccc(OCCCn2ccnc2)c(Br)c1`: the “inhibition” value is 7.23%. The figure for `O=C(COc1ccc(Br)cc1Cl)NC(=O)NCc1ccccc1` is -14.2%; for `Clc1ccc(Nc2ccc(NCc3ccccc3)nn2)cc1` it is 8.59%; for `CCCCCNS(=O)(=O)c1cc(C)ccc1OC` it is 2.03%. The figure for `O=C1Nc2ccccc2C(O)(C(=O)N2CCCCC2)N1c1ccccc1` (centres undefined) is 0.43%. In the case of `Cc1cc(C2=NNC(=NC3CC3)SC2)c(C)n1Cc1ccco1` it was -6.12%.
